Bioassay records as filed in PubChem.
Only some compounds are listed: those with a hit (about 3.5% of all), similar ones and a draw of the others.
GPR151 ag: human GPR151 activation. Q8TDV0. PathHunter beta-arrestin GPR151 cells, luminescence. activation, % at 11.2 µM. 1% of 650,000 active; in the data active means activation above about 4.9%;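 further: 0% = median of compound wells and 100% = cells with positive control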
TEAD-YAP block: TEAD-YAP interaction inhibition; HEK-TIYL cells, TEAD-Gal4/YAP UAS-luciferase luminescence; inhibition, % at 9.12 µM; 1.4% of 640,000 active; in the data active means inhibition above about 32%;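 further: 0% = median of test compound wells and 100% = reference inhibitor wells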
FBW7 activator: human FBW7 E3 ligase activation, primary screen. AlphaScreen FBW7–phospho-cyclin E peptide binding, activator screen. 0.13% of 650,000 active. normalized activity (activation), % at 26.1 µM. Q969H0; in the data active means normalized activity above about 1.9%;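 further: purified mutant Fbw7 with reduced substrate affinity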
MITF inh: blocks human microphthalmia-associated transcription factor | inhibition, % at 2.6 µM | AlphaScreen MITF homodimerization, bead proximity signal | O75030 | AID 1259374 | 0.91% of 650,000 active; in the data active means inhibition above about 50%;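 further: 0% = vehicle wells with protein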
* hit, by the source's call.

SMILES	GPR151 ag	TEAD-YAP block	FBW7 activator	MITF inh
CC1Cc2ccccc2N1S(=O)(=O)c1ccc2c(c1)n(C)c(=O)c(=O)n2C (stereo not drawn)	1	5	0	0
Nc1nnc(CC(=O)N2CCCCC2)s1	-1	5	2.1*	12
COc1ccc(S(=O)(=O)N2CCN(Cc3ccccc3F)CC2)cc1	1	5	0	7
COc1ccccc1NC(=O)Cc1noc(CSc2nnc(-c3ccccc3)o2)n1	0	-11	4.5*	9
CC(C)c1ccc(Nc2nccn3c(-c4ccc(O)cc4)cnc23)cc1	3	-10	1	5
CC(C)CNC(=O)CSc1nnc(NCc2ccccc2)s1	-1	2	0	18
O=[N+]([O-])c1c(N2CCCC2)ncnc1N1CCCC1	0	6	0	-2
COc1cccc(/C=N/NC(=O)C(=O)N/N=C/c2cccc(OC)c2O)c1O	0	13	-1	-205
Cc1cc(=O)[nH]c(-n2[nH]c(C)c(Cc3ccccc3)c2=O)n1	-1	2	0	15
O=C1CCCC2=C1C(c1cn[nH]c1-c1ccc(F)cc1)C1=C(CCCC1=O)O2	-1	49*	0	-8
COc1ccc(-n2ncc3c(Nc4ccc(OC)c(Cl)c4)ncnc32)cc1	0	54*	0	-17
COc1cc(NC(=O)Nc2cccc(C(C)=O)c2)cc(OC)c1OC	4	0	0	6
CC(C)(C)C1(C)OC(=O)C(=Cc2ccc(Br)o2)C(=O)O1 (stereo not drawn)	0	-11	0	69*
Cn1cc(-c2ccc3cnc(Nc4ccccc4)cc3c2)cn1	-1	36*	1	17
COc1ccc2nc(NC(=O)c3sc4nc(C)ccc4c3N)sc2c1	-1	39*	0	-2
CNC(=O)CN(c1ccc(Cl)cc1C)S(=O)(=O)c1ccccc1	2	6	0	-2
COc1ccccc1CN1CCN(S(C)(=O)=O)CC1	1	3	1	-4
O=S(=O)(Nc1nc(-c2ccccc2)cs1)c1ccc(Cl)cc1	1	-1	0	0
O=C1c2cccc([N+](=O)[O-])c2C(=O)N1c1ccccc1[N+](=O)[O-]	2	0	0	9
O=C(NC1CC1)c1ccc(-c2nc(NCCO)c3ncn(-c4ccsc4)c3n2)cc1	2	55*	0	-58
COC(CNc1cc(-c2ccccn2)nc(-c2ccccc2)n1)OC	0	22	0	-2
COc1ccc(/C=C/C(=O)N2CCc3ccccc32)cc1	-7	74*	0	8
COc1cccc(-n2cc(C(=O)NCCC(=O)NCc3ccccc3OC)c3ccccc3c2=O)c1	1	6	0	13
Cc1cccc(NC(=O)c2cc([N+](=O)[O-])ccc2Cl)c1O	-2	33*	1	10
CN1CCN(c2ccc(-c3ccc4c(-c5cccc(O)c5)[nH]nc4n3)cn2)CC1	0	96*	0	-5
SMILES	GPR151 ag	TEAD-YAP block	FBW7 activator	MITF inh
CCN(CC)CCNCC(=O)N1CCN(c2ccccc2OC)CC1	1	7	0	10
COc1ccc(OCC(=O)N/N=C/c2ccc(Br)o2)c(Br)c1	0	-2	0	7
Cc1ccc(/C=C2\SC(=S)N(NC(=O)c3ccc(O)cc3)C2=O)o1	-2	6	0	54*
COC(CNC(=O)c1ccc2c(c1)N=C(C)c1ccccc1S2)OC	0	10	0	14
COc1ccc2c(c1)CC(c1nc3ccc(-c4cn[nH]c4C)cc3c(=O)[nH]1)CO2 (stereo not drawn)	0	32*	0	4
COc1cc(OC)c(C(=O)OC2CCOC2=O)cc1OC (stereo not drawn)	0	-8	0	-2
CC(=O)c1cc2c(cc1NS(=O)(=O)c1ccc(C)cc1)OCCO2	0	37*	0	11
CCOc1ccc(N2C(=O)NC(=O)/C(=C\c3ccc(OC)c(OC)c3)C2=O)cc1	-1	12	0	7
O=C1CCCC2=C1C(c1cccc(F)c1Br)n1c(nc3ccccc31)N2 (stereo not drawn)	1	36*	0	13
Cc1cc(=O)[nH]c(NCCc2ccccc2)n1	0	8	0	6
COc1ccc(OCC(O)Cn2c3ccccc3c3ccccc32)cc1 (stereo not drawn)	1	45*	0	-2
CN(C)c1cccc(-c2cnc3c(n2)[nH]c(=O)n3C2CCCCC2)c1	0	-6	0	7
Cc1ccccc1NC(=O)C1C2C=CC(C3CC23)C1C(=O)O (stereo not drawn)	0	-7	0	17
COc1ccc(Cl)cc1S(=O)(=O)N1CCN(CC(=O)Nc2ccccc2F)CC1	1	3	0	-8
CSc1ccc(/C=N\NC(=O)c2ccccn2)cc1	-7	49*	1	11
COc1ccc(-c2ccc(/C=C/C(=O)c3ccco3)o2)cc1	4	-42	0	63*
CN(C)CCN1C(=O)CC(CC(=O)N2CCCCCC2)(c2ccccc2Cl)C1=O (stereo not drawn)	-2	-9	0	-3
O=C(O)CCCCCN1C(=O)/C(=C\c2ccco2)SC1=S	0	37*	0	43
Cc1ccc(O)c(N/C=C/C(=O)c2cccs2)c1	-1	54*	1	2
CC(=O)Nc1ccc(Nc2nc(Nc3ccc(-n4ccnc4)cc3)nc3c2ncn3-c2ccccc2)cc1	2	52*	0	10
CCc1ccc(-c2nc3cc(N)ccc3o2)cc1	-7	65*	0	15
O=C(Oc1ccc(N2C(=O)C=CC2=O)cc1)c1cccc2ccccc12	0	10	1.9*	14
CC1CCCCN1C(=O)C1CC=CCC1C(=O)O (stereo not drawn)	1	-1	0	10
CSc1nccc(-c2cc(Cl)c3c(c2)CC(CNC(=O)c2ccoc2)O3)n1 (stereo not drawn)	5	13	0	9
Cc1nc2nc(CNC(=O)OC(C)(C)C)nn2c(C)c1CCC(=O)NCc1ccccc1	0	6	1	16
SMILES	GPR151 ag	TEAD-YAP block	FBW7 activator	MITF inh
O=C1CCCC2(O)C1C(c1ccccc1Cl)NC(=O)N2Cc1ccccc1 (stereo not drawn)	2	8	0	-2
COc1ccc(C2CC(=O)C3=C(C2)NC(C)=C(C(=O)OC2CCCC2)C3c2cccc(C)c2)cc1OC (stereo not drawn)	0	47*	0	-34
Cc1cccc2cc(CN(Cc3ccco3)C(=O)C(F)(F)F)c(=O)[nH]c12	-1	61*	0	-16
Cn1c(Nc2cccc(C(=O)NCCc3ccc(O)cc3)c2)nc2ccccc21	-1	-1	0	-6
COc1ccc(-c2n[nH]c(=S)n2Cc2ccco2)cc1OC	1	-7	0	-13
CCOc1ccc(N=C(NN)c2ccc3ccccc3n2)cc1	2	94*	0	2
CC(C)(C)c1ccc(C(=O)Nc2ccc(S(=O)(=O)N3CCCCC3c3cccnc3)cc2)cc1 (stereo not drawn)	-1	43*	0	-8
